Our source for the growth inhibition values is PubChem BioAssay (NCI).

The panel holds about 79,000 compounds, 15% with a hit somewhere; the sample as a whole holds those more often. A number with no mark means an inactive call. Active and inactive are the calls of the source. Rule as the data show it: active = growth inhibition above about 70%; inactive = the rest.

Assay [1] in a line: NCI Yeast Anticancer Drug Screen. Data for the rad50 strain (AID 155).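 Also: 0% = growth of vehicle-only cultures of the same strain.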 As to conditions: S. cerevisiae rad50 strain growth inhibition; at 50.0 µM; stronger effect = higher value. In short, it runs like this: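 DNA repair mutant yeast, compound exposure, growth read-out; inhibition is taken relative to vehicle.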
The nature of assay [2]: NCI Yeast Anticancer Drug Screen. Data for the mec2-1 strain (AID 157). As to conditions: S. cerevisiae mec2-1 strain, at 50.0 µM, stronger effect = higher value. In short, it runs like this: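 Using mec2-1 yeast: add compound, measure growth, express inhibition versus vehicle-treated cultures.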
Assay [3] can be described thus: NCI Yeast Anticancer Drug Screen. Data for the sgs1 mgt1 strain (AID 161).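 Also: 0% = growth of cultures given vehicle only.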 To be noted: S. cerevisiae sgs1 mgt1 strain, at 50.0 µM, stronger effect = higher value. The method, boiled down: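 Growth of a repair-deficient yeast mutant was monitored after compound treatment and expressed as inhibition relative to vehicle-treated cultures.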
Assay [4] is described as follows: NCI Yeast Anticancer Drug Screen. Data for the cln2 rad14 strain (AID 165).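 Also: 0% = growth equal to vehicle treated cultures.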 As to conditions: S. cerevisiae cln2 rad14 strain, at 50.0 µM, stronger effect = higher value. The method, boiled down: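 Yeast strain cln2 rad14, bearing defects in cell cycle control and DNA repair, serves as the test system; values reflect growth inhibition compared with vehicle.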
Assay [5] in a line: NCI Yeast Anticancer Drug Screen. Data for the bub3 strain (AID 167). As to conditions: S. cerevisiae bub3 mutant strain, at 50.0 µM, stronger effect = higher value. In short, it runs like this:
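In this screen, a yeast mutant lacking normal mitotic checkpoint function is challenged with compound. Relative growth versus vehicle gives the inhibition value.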

Assay [6] in a line: NCI Yeast Anticancer Drug Screen. Data for the mlh1 rad18 strain (AID 175). To be noted: S. cerevisiae mlh1 rad18 strain growth inhibition; at 50.0 µM; stronger effect = higher value. In short, it runs like this: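 Steps: expose repair-defective yeast to compound; measure growth; express inhibition against vehicle-treated controls.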

With `C(=C\c1cccc2ccccc12)/c1ccc(-c2ccccc2)cc1`, the growth inhibition is -5.9% in assay [1]; -45% in assay [2]; -0.75% in assay [3]; 12.1% in assay [4]; -3.45% in assay [5]; 5.75% in assay [6].
Consider `COc1ccccc1NC(=O)CC(=O)N1N=C(N(c2ccccc2)c2ccccc2)CC1c1ccccc1` (stereo unspecified), for which the growth inhibition in assay [1] was 6.75%; in assay [2], -1.1%; in assay [3] it was -7.15%; in assay [4], 9.8%; in assay [5], 9.6%; in assay [6], 23.1%.
Consider `NC(=S)N1CCCC1`, for which the growth inhibition in assay [1] was -2.2%; in assay [2], -22.1%; in assay [3] it was 3.05%; in assay [4], 7%; in assay [5] it was 17.6%; in assay [6], 19.3%.
On to `O=[N+]([O-])c1cc2c(cc1Br)C1C(C3C2C2(Cl)C(Cl)=C(Cl)C3(Cl)C2(Cl)Cl)C2(Cl)C(Cl)=C(Cl)C1(Cl)C2(Cl)Cl` (stereo unspecified), for which the growth inhibition was 31.7% in assay [1]; 5.4% in assay [2]; 24.6% in assay [3]; 11.8% in assay [4]; 11.2% in assay [5]; 8.1% in assay [6].
On to `CCOP(=O)(O)C1CC2C3CC=C4CC(O)CCC4(C)C3CCC2(C)C1C(C)=O` (stereo unspecified), for which the growth inhibition is 15.9% in assay [1]; -3.25% in assay [2]; -0.55% in assay [3]; -14.4% in assay [4]; -2% in assay [5]; 3.5% in assay [6].
For the compound `CC(OCc1ccccc1)C(NC(=O)C1CSSCC(NC(=O)C(Cc2ccccc2)NC(=O)OCc2ccccc2)C(=O)NC(Cc2ccccc2)C(=O)NC(Cc2cn(C=O)c3ccccc23)C(=O)NC(CCCCNC(=O)OCc2ccccc2)C(=O)NC(C(C)OCc2ccccc2)C(=O)N1)C(N)=O` (stereo unspecified), the growth inhibition in assay [1] is -10.7%; in assay [2] it was 0.7%; in assay [3], -4.75%; in assay [4] it was 21.1%; in assay [5], 23.8%; in assay [6], -3%.
Regarding `CC(C)=CC1C[C@H](C2CC=C3C2(C)CCC2[C@@]3(C)C(=O)CC3[C@]2(C)C=CC(=O)[C@]3(C)CO)CO1` (stereo partly specified), the growth inhibition in assay [1] is 77.8% (active); in assay [2], 78.9% (active); in assay [3], 81.8% (active); in assay [4], 78% (active); in assay [5], 81.7% (active); in assay [6] it was 86.2% (active).
In the case of `COc1ccc(NC(=O)CSc2cc(Cl)ccc2Cl)cc1`, the growth inhibition in assay [1] is 10.7%; in assay [2] it was 7.15%; in assay [3], 32.1%; in assay [4] it was 18.9%; in assay [5], 21.6%; in assay [6] it was 27.9%.
Turning to `COC(=O)/C(C#N)=C/c1ccc2c(c1)OCO2`, the growth inhibition in assay [1] is 12.4%; in assay [2] it was 7.65%; in assay [3], 16.1%; in assay [4], 11.2%; in assay [5], 35.9%; in assay [6] it was 28.2%.
Turning to `C1=C(N2CCOCC2)CCC(N2CCOCC2)=C1`, the growth inhibition in assay [1] is -2.85%; in assay [2], 21.9%; in assay [3], 20.8%; in assay [4] it was 41.9%; in assay [5], -8.65%; in assay [6], -12.2%.
On to `CCCCCCCCSC(SCCCCCCCC)=C1C(=O)N(c2ccccc2)N=C1C`, for which the growth inhibition was -5.9% in assay [1]; -12.3% in assay [2]; 2.2% in assay [3]; 19.6% in assay [4]; -28.1% in assay [5]; -13% in assay [6].
With `CN(C)CCOC(=O)C(O)C1CCCCC1` (stereo unspecified), the growth inhibition in assay [1] was -14.3%; in assay [2], 12.8%; in assay [3], 5.5%; in assay [4] it was 18.4%; in assay [5], 15.2%; in assay [6] it was -19.9%.
With `O=C(OCCN1CCOCC1)C1C[C@@H](O)CN1C(=O)c1ccc2c(c1)OCO2` (stereo partly specified), the growth inhibition in assay [1] is -10.8%; in assay [2], -5.85%; in assay [3], 7.7%; in assay [4], 1.9%; in assay [5] it was -14.2%; in assay [6], 6.25%.
For `Nc1ccc(N(S(=O)(=O)c2ccccc2)S(=O)(=O)c2ccccc2)c(Cl)c1`, the growth inhibition was 77.3% (active) in assay [1]; 45.8% in assay [2]; 82% (active) in assay [3]; 39.5% in assay [4]; 69% in assay [5]; 78.7% (active) in assay [6].
As for `CC(=O)OC1CCC2(C)C(CCC3(C)C2CCC2C4C5OC(=O)C4(CCC5(C)C)CCC23C)C1(C)C` (stereo unspecified), the growth inhibition in assay [1] is -13%; in assay [2], -23.9%; in assay [3], -17.1%; in assay [4], -5.2%; in assay [5], -33%; in assay [6] it was 4.6%.
For `O=C(OCCN1CCCCC1)C(c1ccccc1)C1(O)CCSCC1` (stereo unspecified), the growth inhibition is 9.6% in assay [1]; 22.9% in assay [2]; 32.6% in assay [3]; 25.9% in assay [4]; 17.9% in assay [5]; 5.15% in assay [6].
`CCN(CC)CCOCC1CCCN2CCCCC12` (stereo unspecified): the growth inhibition in assay [1] is -9.5%; in assay [2] it was -9.8%; in assay [3], -1.75%; in assay [4], 5.75%; in assay [5], 16.1%; in assay [6], -50.1%.
Consider `CCO/N=C(/N)c1ncn(Cc2ccccc2)c1NCC(OCC)OCC`, for which the growth inhibition is -26.4% in assay [1]; 1.15% in assay [2]; -4.2% in assay [3]; 22.2% in assay [4]; -1% in assay [5]; -16.9% in assay [6].
On to `Cc1ccccc1NCS(=O)(=O)O`, for which the growth inhibition was 18.2% in assay [1]; -18.3% in assay [2]; 13.2% in assay [3]; -6.35% in assay [4]; -14.8% in assay [5]; 4.6% in assay [6].
Take `CN(C)c1ncnc2ncn(C3OC(CO)C(O)C3O)c12` (stereo unspecified): the growth inhibition in assay [1] is 67.6%; in assay [2], 46.6%; in assay [3], 60.2%; in assay [4] it was 7.3%; in assay [5] it was -13.2%; in assay [6] it was 61.7%.
Consider `CC(=O)OC1CC2(c3ccccc3)C(=O)c3ccccc3N2O1` (stereo unspecified), for which the growth inhibition in assay [1] is 27.2%; in assay [2], -16.6%; in assay [3] it was -11.8%; in assay [4] it was -12.7%; in assay [5] it was 10.2%; in assay [6] it was 19.6%.
